High-throughput results: PubChem BioAssay, several laboratories
Hits are enriched below; roughly 6.6% of the tested compounds scored in any of these assays.
GDH-TPI inh: inhibits GDH-TPI coupling enzymes, artifact for Mtb FBA screen | GDH-TPI coupled enzyme counterscreen, NADH absorbance | inhibition, % at 4.8 µM | 360,000 compounds, 1.2% hits | AID 588335; in the data active means inhibition above about 30%
Mtb FBA inh: inhibits M. tuberculosis FBA enzyme. P9WQA3. purified M. tuberculosis FBA, fluorescence read-out. inhibition, % at 1 µM. 360,000 compounds, 2.3% hits; in the data active means inhibition above about 27%
Target sequence (P9WQA3 whole entry, looked up): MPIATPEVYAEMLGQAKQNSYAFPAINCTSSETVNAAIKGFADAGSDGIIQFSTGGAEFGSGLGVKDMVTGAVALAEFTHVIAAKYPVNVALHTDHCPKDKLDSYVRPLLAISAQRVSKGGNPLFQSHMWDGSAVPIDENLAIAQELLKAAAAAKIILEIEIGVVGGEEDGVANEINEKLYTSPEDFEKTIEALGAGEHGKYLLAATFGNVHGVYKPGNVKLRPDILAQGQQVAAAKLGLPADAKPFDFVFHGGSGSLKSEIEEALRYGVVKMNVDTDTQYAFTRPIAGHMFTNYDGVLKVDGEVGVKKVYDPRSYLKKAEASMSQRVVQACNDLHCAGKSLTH
Anthrax LF inh2: blocks Bacillus anthracis lethal factor protease; P15917; multiplex microsphere protease cleavage assay, LF; inhibition, % at 10 µM; 360,000 compounds, 0.12% hits
BoNT A protease: BoNT A light chain protease inhibition. 360,000 compounds, 0.17% hits. inhibition, % at 10 µM. multiplex microsphere protease substrate cleavage, flow cytometry. AID 588499
Autofluor counter: compound fluorescence in toxin protease inhibitor counterscreen. 360,000 compounds, 3.1% hits. AID 624483. fluorescence intensity (concentration not given with the values). compound autofluorescence counterscreen, microsphere flow cytometry; hits give high values; in the data active means fluorescence intensity above about 16000; inconclusive means no clear call, values can overlap the other calls
BoNT-F LC inh: inhibitors of Botulinum neurotoxin F light chain protease; Multiplex microsphere protease cleavage assay, flow cytometry; inhibition, % at 10 µM; 360,000 compounds, 0.22% hits; AID 588497; in the data active means inhibition above about 35%, passing the limit was not always enough; inconclusive means no clear call, values can overlap the other calls
A number is an active result. Unless noted, no stated cut-off is given here; in the data, active means inhibition above about 30%; inconclusive means no clear call, values can overlap the other calls; inactive means below that.

CCOC(=O)c1ccc(-n2cnc(-c3ccc([N+](=O)[O-])cc3)c2)cc1 was read as Mtb FBA inh inactive, Anthrax LF inh2 inactive, BoNT A protease inactive, Autofluor counter inactive and BoNT-F LC inh inactive.
CC1=CC(=O)C2(C)C(C)=C(C)C12C (stereo not drawn) was read as GDH-TPI inh inactive, Mtb FBA inh inactive, Anthrax LF inh2 inactive, BoNT A protease inactive, Autofluor counter inactive and BoNT-F LC inh inactive.
COc1ccc([C@H]2N[C@]3(CCCN(Cc4ccc(Cl)cc4)C3=O)[C@H]3C(=O)N(Cc4ccccc4)C(=O)[C@@H]23)cc1 was read as GDH-TPI inh inactive, Mtb FBA inh inactive, Anthrax LF inh2 inactive, BoNT A protease inactive, Autofluor counter inactive and BoNT-F LC inh inactive.
`CCOC(=O)c1c(Cc2ccccc2)c[nH]c1C` gave GDH-TPI inh inactive, Mtb FBA inh inactive, Anthrax LF inh2 inactive, BoNT A protease inactive, Autofluor counter inactive and BoNT-F LC inh inactive.
Screening CCC(=O)Nc1ccccc1C(=O)OCC(=O)c1ccc2ccccc2c1 returned GDH-TPI inh inactive, Mtb FBA inh inactive, Anthrax LF inh2 inactive, BoNT A protease inactive, Autofluor counter 23453 and BoNT-F LC inh inactive.
COc1cccc(C(=O)Nc2ncc3c(n2)CC(c2ccc(OC)cc2OC)CC3=O)c1 (stereo not drawn) was read as GDH-TPI inh inactive, Mtb FBA inh inactive, Anthrax LF inh2 inactive, BoNT A protease inconclusive, Autofluor counter 24133 and BoNT-F LC inh inactive.
For CCOc1ccccc1C(=O)OC(C)C(=O)Nc1ccc(S(=O)(=O)N2CCCC2)cc1 (stereo not drawn) the results were GDH-TPI inh inactive, Mtb FBA inh inactive, Anthrax LF inh2 inactive, BoNT A protease inactive, Autofluor counter inactive and BoNT-F LC inh inactive.
CCC(C)C(=O)Nc1c2c(nc3c1CCC3)CCCC2 (stereo not drawn) was read as GDH-TPI inh inactive, Mtb FBA inh inactive, Anthrax LF inh2 inactive, BoNT A protease inactive, Autofluor counter inactive and BoNT-F LC inh inactive.
Screening CCOCC(O)CS(=O)Cc1ccccc1 (stereo not drawn) returned GDH-TPI inh inactive, Mtb FBA inh inactive, Anthrax LF inh2 inactive, BoNT A protease inactive, Autofluor counter 24995 and BoNT-F LC inh inactive.
For CC(C)N(C(=O)COC(=O)CNC(=O)c1ccc(Br)cc1)c1ccccc1 the results were GDH-TPI inh inactive, Mtb FBA inh inactive, Anthrax LF inh2 inactive, BoNT A protease inactive, Autofluor counter inactive and BoNT-F LC inh inactive.
For COP(=O)(OC)C(NC(=O)C(C)(C)C)=C(Cl)Cl the results were GDH-TPI inh inactive, Mtb FBA inh inactive, Anthrax LF inh2 inactive, BoNT A protease inactive, Autofluor counter inactive and BoNT-F LC inh inactive.
Screening Cc1cc(=O)oc2c3c(cc(OCC(=O)N[C@@H](C)C(=O)O)c12)OC(C)(C)CC3 returned GDH-TPI inh inactive, Mtb FBA inh active, Anthrax LF inh2 inactive, BoNT A protease inactive, Autofluor counter inactive and BoNT-F LC inh inactive.
`Cc1cc(C)cc(NC(=O)CC2NCCNC2=O)c1` (stereo not drawn) gave GDH-TPI inh inactive, Mtb FBA inh inactive, Anthrax LF inh2 inactive, BoNT A protease inconclusive, Autofluor counter 16440 and BoNT-F LC inh inactive.
`NS(=O)(=O)c1ccc(-c2ccc(C=O)o2)cc1` gave GDH-TPI inh 34, Mtb FBA inh inactive, Anthrax LF inh2 inactive, BoNT A protease inactive, Autofluor counter inactive and BoNT-F LC inh inactive.
For Cc1cc(C(=O)Nc2nnc(C(F)(F)F)s2)cs1 the results were GDH-TPI inh inactive, Mtb FBA inh inactive, Anthrax LF inh2 inactive, BoNT A protease inactive, Autofluor counter inactive and BoNT-F LC inh inactive.
COc1cccc(-c2cc(C(F)(F)F)nc(-n3cncn3)n2)c1 was read as GDH-TPI inh inactive, Mtb FBA inh inactive, Anthrax LF inh2 inactive, BoNT A protease inconclusive, Autofluor counter 25001 and BoNT-F LC inh inactive.
Screening CCC1CCc2c(sc3ncnc(N4CCOCC4)c23)C1 (stereo not drawn) returned GDH-TPI inh inactive, Mtb FBA inh 120, Anthrax LF inh2 inactive, BoNT A protease inactive, Autofluor counter inactive and BoNT-F LC inh inactive.
CCC(C)Nc1cc(C)c(C#N)c2nc3ccccc3n12 (stereo not drawn) was read as GDH-TPI inh inactive, Mtb FBA inh active, Anthrax LF inh2 inactive, BoNT A protease inactive, Autofluor counter inactive and BoNT-F LC inh inactive.
For COCCn1c(O)c(/C=N/NC(=O)CSC(=S)N2CCCC2)c(=O)[nH]c1=S the results were GDH-TPI inh 32, Mtb FBA inh inactive, Anthrax LF inh2 inactive, BoNT A protease inactive, Autofluor counter inactive and BoNT-F LC inh inactive.
`Cn1c(=O)n(Cc2ccccc2)c(=O)c2c1nc1n2CCCN1CCc1ccccc1` gave GDH-TPI inh inactive, Mtb FBA inh inactive, Anthrax LF inh2 inactive, BoNT A protease inconclusive, Autofluor counter 23593 and BoNT-F LC inh inactive.
`Clc1ccc(Cc2ccc(Cl)nn2)c(Cl)c1` gave GDH-TPI inh inactive, Mtb FBA inh inactive, Anthrax LF inh2 inactive, BoNT A protease inactive, Autofluor counter 23303 and BoNT-F LC inh inactive.
For CC1(Cc2ccccc2F)C(=O)Nc2c(Cl)ccc(Cl)c21 (stereo not drawn) the results were GDH-TPI inh inactive, Mtb FBA inh inactive, Anthrax LF inh2 inactive, BoNT A protease inactive, Autofluor counter inactive and BoNT-F LC inh inactive.
COc1ccc(NS(=O)(=O)c2ccc3oc(=O)c4[nH]c(=O)c(=O)n(C)c4c3c2)cc1 was read as GDH-TPI inh 34, Mtb FBA inh inactive, Anthrax LF inh2 inactive, BoNT A protease inactive, Autofluor counter inactive and BoNT-F LC inh inactive.
N#Cc1nc(-c2ccccc2F)oc1NCc1ccccc1 was read as GDH-TPI inh inactive, Mtb FBA inh 142, Anthrax LF inh2 inactive, BoNT A protease inactive, Autofluor counter inactive and BoNT-F LC inh inactive.
Screening CCCOc1ccc2cc(-c3ccccn3)c(=O)oc2c1 returned GDH-TPI inh inactive, Mtb FBA inh active, Anthrax LF inh2 inactive, BoNT A protease inactive, Autofluor counter inactive and BoNT-F LC inh inactive.
`Cc1nn(C)cc1CNC(=O)c1ccc(Br)o1` gave GDH-TPI inh inactive, Mtb FBA inh inactive, Anthrax LF inh2 inactive, BoNT A protease inactive, Autofluor counter 20359 and BoNT-F LC inh inactive.
CC(C)OC(=O)c1ccc(NC(=O)c2cncc(Br)c2)cc1 was read as GDH-TPI inh inactive, Mtb FBA inh inactive, Anthrax LF inh2 inactive, BoNT A protease inactive, Autofluor counter inactive and BoNT-F LC inh inactive.
Screening COc1ccccc1N(C)S(=O)(=O)c1ccc(C)c(C(=O)NCc2ccccn2)c1 returned GDH-TPI inh inactive and Mtb FBA inh inactive.
Screening O=C(NCc1cccnc1)c1ccc2sc([C@H]3C[C@H](O)[C@@H](CO)O3)nc2c1 returned GDH-TPI inh inactive, Mtb FBA inh inactive, Anthrax LF inh2 inactive, BoNT A protease inactive, Autofluor counter inactive and BoNT-F LC inh inactive.
For CC(C)(Oc1ccc(Cl)cc1)C(=O)NCc1ccncc1 the results were GDH-TPI inh inactive, Mtb FBA inh inactive, Anthrax LF inh2 inactive, BoNT A protease inactive, Autofluor counter 20771 and BoNT-F LC inh inactive.
Screening O=C(C1CC1)N(Cc1ccco1)c1nc(-c2ccccc2)cs1 returned GDH-TPI inh inactive, Mtb FBA inh inactive, Anthrax LF inh2 inactive, BoNT A protease inactive, Autofluor counter 23051 and BoNT-F LC inh inactive.
